{"source": "ChEMBL document CHEMBL3988442", "about": "“University of Dundee, Small-Polar-MMV Screening Library” (2021)", "key": {"[1]": {"target": "T1, Aspartate--tRNA(Asp/Asn) ligase (Mycobacterium tuberculosis (strain ATCC 25618 / H37Rv)) (UniProt P9WFW3)", "T1 sequence (whole entry)": "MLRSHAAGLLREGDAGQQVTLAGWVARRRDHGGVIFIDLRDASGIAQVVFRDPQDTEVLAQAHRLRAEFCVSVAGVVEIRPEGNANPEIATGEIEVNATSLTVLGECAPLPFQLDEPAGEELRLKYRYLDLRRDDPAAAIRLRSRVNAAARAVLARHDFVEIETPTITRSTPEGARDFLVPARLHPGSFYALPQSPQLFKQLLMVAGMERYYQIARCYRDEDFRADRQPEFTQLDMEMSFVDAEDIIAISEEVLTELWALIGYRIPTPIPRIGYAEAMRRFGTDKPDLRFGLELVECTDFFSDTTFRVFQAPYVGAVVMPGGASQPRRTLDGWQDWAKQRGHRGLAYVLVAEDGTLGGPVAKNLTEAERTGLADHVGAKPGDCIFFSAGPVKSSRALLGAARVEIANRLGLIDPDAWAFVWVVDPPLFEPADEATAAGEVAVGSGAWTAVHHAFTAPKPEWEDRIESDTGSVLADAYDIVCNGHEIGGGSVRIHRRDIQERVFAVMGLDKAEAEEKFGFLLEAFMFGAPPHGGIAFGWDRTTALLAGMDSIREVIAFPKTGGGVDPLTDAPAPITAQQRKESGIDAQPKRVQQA", "experiment": "Assay for Asp RNA synthetase-1 from Mycobacterium tuberculosis", "assay_type": "functional", "parameters": "scale not given: direction of the effect not stated beside the values", "conditions": "30 µM"}, "[2]": {"target": "Shiga toxin 2 (Escherichia coli O157:H7) (UniProt P09385+P09386)", "experiment": "E. coli 0.157:H7 Shiga Toxin SOP - stx2 screening assay", "assay_type": "functional", "parameters": "scale not given: direction of the effect not stated beside the values", "conditions": "30 µM"}}}
{"smiles": "CCN(CCNC(=O)c1ccccc1OCCOC)C1CC1", "values": [{"measurement": "Percent Effect", "setting": "[1]", "result": -0.655, "unit": "%"}, {"measurement": "Percent Effect", "setting": "[2]", "result": -72, "unit": "%"}]}
{"smiles": "COc1cnc(C2(O)CCN(C(=O)c3ccncc3)CC2)c(OC)n1", "values": [{"measurement": "Percent Effect", "setting": "[1]", "result": -2.63, "unit": "%"}, {"measurement": "Percent Effect", "setting": "[2]", "result": -1.51, "unit": "%"}]}
{"smiles": "COc1ccc(C(O)CNc2c(C#N)c(=O)n(C)c(=O)n2C)cc1", "note": "(centres undefined)", "values": [{"measurement": "Percent Effect", "setting": "[1]", "result": -3.91, "unit": "%"}, {"measurement": "Percent Effect", "setting": "[2]", "result": -4.88, "unit": "%"}]}
{"smiles": "O=c1[nH]c2c(c(=O)n1C1CCCCC1)CCC2NCCc1ccccc1", "note": "(centres undefined)", "values": [{"measurement": "Percent Effect", "setting": "[1]", "result": -2.9, "unit": "%"}, {"measurement": "Percent Effect", "setting": "[2]", "result": 3.31, "unit": "%"}]}
{"smiles": "COc1ccc2c(c1)CC(NC(=O)NCc1cccs1)CO2", "note": "(centres undefined)", "values": [{"measurement": "Percent Effect", "setting": "[1]", "result": -4.82, "unit": "%"}, {"measurement": "Percent Effect", "setting": "[2]", "result": -8.88, "unit": "%"}]}
{"smiles": "COc1ccc(-c2cnc(CN3CCn4c(C)nnc4C3)o2)cc1", "values": [{"measurement": "Percent Effect", "setting": "[1]", "result": 0.144, "unit": "%"}, {"measurement": "Percent Effect", "setting": "[2]", "result": -27.2, "unit": "%"}]}
{"smiles": "Cc1nc(-c2ccsc2)ccc1C(=O)NCCC(=O)N1CCCC1", "values": [{"measurement": "Percent Effect", "setting": "[1]", "result": 0.0333, "unit": "%"}, {"measurement": "Percent Effect", "setting": "[2]", "result": -18.4, "unit": "%"}]}
{"smiles": "Cc1noc(C)c1C(=O)NCc1ccnc(OCC(F)(F)F)c1", "values": [{"measurement": "Percent Effect", "setting": "[1]", "result": -0.189, "unit": "%"}, {"measurement": "Percent Effect", "setting": "[2]", "result": 10.8, "unit": "%"}]}
{"smiles": "CC(=O)NC1CCCN(C(=O)NCc2ccc(-c3ccn[nH]3)cc2)C1", "note": "(centres undefined)", "values": [{"measurement": "Percent Effect", "setting": "[1]", "result": -1.85, "unit": "%"}, {"measurement": "Percent Effect", "setting": "[2]", "result": 1.62, "unit": "%"}]}
{"smiles": "Cc1noc(CN2CCN(Cc3cccs3)CC2)n1", "values": [{"measurement": "Percent Effect", "setting": "[1]", "result": -1.85, "unit": "%"}, {"measurement": "Percent Effect", "setting": "[2]", "result": 1.32, "unit": "%"}]}
{"smiles": "CC(C)c1noc(CCC(=O)NCC2CCS(=O)(=O)C2)n1", "note": "(centres undefined)", "values": [{"measurement": "Percent Effect", "setting": "[1]", "result": -3.63, "unit": "%"}, {"measurement": "Percent Effect", "setting": "[2]", "result": -17.1, "unit": "%"}]}
{"smiles": "CC1CCN(C(=O)c2cccc3ncccc23)CC1", "values": [{"measurement": "Percent Effect", "setting": "[1]", "result": -1.51, "unit": "%"}, {"measurement": "Percent Effect", "setting": "[2]", "result": 5.74, "unit": "%"}]}
{"smiles": "CCOCC1CN(Cc2cccc(C#N)c2)Cc2nccn2C1", "note": "(centres undefined)", "values": [{"measurement": "Percent Effect", "setting": "[1]", "result": -2.92, "unit": "%"}, {"measurement": "Percent Effect", "setting": "[2]", "result": -10.3, "unit": "%"}]}
{"smiles": "O=C(c1ccc[nH]1)N1CCC2(CC1)C(=O)Nc1ccccc12", "values": [{"measurement": "Percent Effect", "setting": "[1]", "result": -1.68, "unit": "%"}, {"measurement": "Percent Effect", "setting": "[2]", "result": 16.7, "unit": "%"}]}
{"smiles": "CC(=O)N1CC[C@H]2OCC[C@@]2(C(=O)NCc2ccco2)C1", "values": [{"measurement": "Percent Effect", "setting": "[1]", "result": 0.379, "unit": "%"}, {"measurement": "Percent Effect", "setting": "[2]", "result": -17.2, "unit": "%"}]}
{"smiles": "CCCc1nc(CN2CCN(CC(O)c3ccccc3)CC2)no1", "note": "(centres undefined)", "values": [{"measurement": "Percent Effect", "setting": "[1]", "result": -4, "unit": "%"}, {"measurement": "Percent Effect", "setting": "[2]", "result": -3.05, "unit": "%"}]}
{"smiles": "Cc1nc(C2CCN(C(=O)c3ccc(=O)n(C)c3)CC2)c2sccn12", "values": [{"measurement": "Percent Effect", "setting": "[1]", "result": 3.56, "unit": "%"}, {"measurement": "Percent Effect", "setting": "[2]", "result": -17.4, "unit": "%"}]}
